The source made the active and inactive calls. Unless noted, the rule behind the calls is not given here.
Columns and labels:
[1] = test system: Wnt5a (protein binding on small-molecule microarray); test: small molecules binding Wnt5a protein – biophysical, small-molecule microarray, 635/667 nm fluorescence, primary screen (AID 1142); conditions: 635 nm fluorescence, higher = more signal;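 note: fluorescence read at 667 nm with signal to noise per printed feature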
[2] = ATP-based viability of Huh7 replicon cells – cell-based, CellTiter-Glo luminescence, basal, 48 h, cytotoxicity control for HCV replication inhibitor project, primary screen (AID 1143); conditions: higher = more signal, called active from +8 up or from −8 down;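 note: Huh7 hepatoma cells carrying a hepatitis C replication reporter with no stimulus; test concentration not given here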
[3] = Pseudomonas biofilm growth suppression – PAO1 strain, BacTiter-Glo luminescence, LB-PBS, primary screen (AID 1144); conditions: P. aeruginosa PAO1 biofilm, 12 h, higher = more signal
[4] = basal CRE-LacZ reporter activity in PC12 – cell-based, unstimulated, primary screen (AID 1145); conditions: no forskolin, luminescence, 4.5 h, higher = more signal, called active from +8 up or from −8 down
[5] = forskolin-driven CRE-LacZ activity in PC12 – cell-based, CRE-LacZ reporter, forskolin-stimulated, primary screen (AID 1146); conditions: luminescence, 4.5 h, higher = more signal, called active from +8 up or from −8 down;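 note: PC12 cells with 6xCRE LacZ reporter stimulated by forskolin 10 µM; beta-galactosidase reporter signal reflecting CREB driven transcription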
[6] = target: Streptavidin (Streptomyces avidinii) (UniProt P22629); test: compounds binding control protein streptavidin – biophysical, small-molecule microarray, 635/667 nm fluorescence, artefact control for SMM compound annotation, primary screen (AID 1147); conditions: higher = more signal;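 note: signal reflects streptavidin binding to arrayed compounds as a control protein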
[7] = probe aInhba binding on compound microarray – biochemical, small-molecule microarray, 635/667 nm fluorescence, primary screen (AID 1148); conditions: higher = more signal;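 note: score merges 667nm spot fluorescence with signal-to-noise for antibody binding to printed compounds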
Torsin-1A (Homo sapiens) [8] = target: Torsin-1A (Homo sapiens) (UniProt O14656); test: TOR1A wild-type binding on microarray – cell lysate, small-molecule microarray, lysate, 635/667 nm, primary screen (AID 1149); conditions: COS7 hTOR1A-WT lysate, 635 nm fluorescence, higher = more signal
Torsin-1A (Homo sapiens) [9] = target: Torsin-1A (Homo sapiens) (UniProt O14656); test: torsin A mutant lysate binding on microarrays – cell lysate, small-molecule microarray, COS7 lysate, 635/667 nm fluorescence, primary screen (AID 1150); conditions: COS7 hTOR1A mutant lysate, 635 nm fluorescence, higher = more signal;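 note: score pools 667 nm emission and signal to noise measuring lysate protein binding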
[10] = test system: Sonic hedgehog protein (Shh); test: Sonic hedgehog microarray binding compounds – biochemical, small-molecule microarray, 635/667 nm fluorescence, primary screen (AID 1151); conditions: 635 nm fluorescence, higher = more signal;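 note: Shh protein binding to compounds spotted on small-molecule microarray slides; score combines spot fluorescence intensity with signal-to-noise across triplicate slides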
[11] = optical density shifts of acrAB sulA E. coli – strain DRC41, OD650, 48 h, E. coli filamentation inducer project, primary screen (AID 1152); conditions: higher = more signal, called active from +8 up or from −8 down;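 note: E. coli MC1000 strain DRC41 lacking acrAB efflux pump and sulA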
[12] = probe aLefty1 binding on compound microarray – biochemical, small-molecule microarray, 635/667 nm fluorescence, primary screen (AID 1153); conditions: higher = more signal;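 note: score merges spot fluorescence with signal-to-noise ratio from the scanned slide images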
[13] = plasmodial surface anion channel blockers, osmotic lysis – cell-based, P. falciparum Indochina, OD700, 1 h, primary screen (AID 1154); conditions: P. falciparum Indochina infected RBC osmotic lysis, higher = more signal, called active from +8 up or from −8 down
[14] = plasmodial surface anion channel blockers, osmotic lysis – cell-based, P. falciparum Indochina, OD700, 2 h, primary screen (AID 1155);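 note: lysis reports solute entry through the parasite surface anion channel PSAC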; conditions: P. falciparum Indochina infected erythrocytes, higher = more signal, called active from +8 up or from −8 down
[15] = changes in parasitized red cell lysis, either direction – P. falciparum Indochina, OD700, 3 h, PSAC antagonist project, primary screen (AID 1156); conditions: P. falciparum-infected erythrocytes, osmotic lysis, higher = more signal, called active from +8 up or from −8 down
[16] = plasmodial surface anion channel blockers, osmotic lysis – cell-based, P. falciparum Indochina, OD700, 18 h, primary screen (AID 1157); conditions: P. falciparum Indochina infected erythrocytes, osmotic lysis OD700, 18 h; higher = more signal, called active from +8 up or from −8 down
[17] = S6 kinase pathway phospho-S6 level changes – cell-based, A549, cytoblot, luminescence, serum-stimulated, primary screen (AID 1158); conditions: 5 h, higher = more signal;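 note: serum-stimulated A549 lung adenocarcinoma cells; signal is phosphorylated S6 detected by cytoblot immunostaining with HRP secondary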
[18] = target: NADPH oxidase 2 (Homo sapiens) (UniProt P04839); test: compounds shifting NOX2 Amplex Red fluorescence – cell-based, HEK293-NOX2, PMA-stimulated, NOX inhibitor project, primary screen (AID 1159); conditions: 45 min, higher = more signal, called active from +8 up or from −8 down; note: test concentration not given here
[19] = target: NADPH oxidase 4 (Homo sapiens) (UniProt Q9NPH5); test: compounds shifting NOX4 Amplex Red fluorescence – cell-based, HEK293-NOX4, tetracycline-induced, NOX inhibitor project, primary screen (AID 1160); conditions: HEK293-NOX4, Amplex Red H2O2 fluorescence, 45 min; higher = more signal, called active from +8 up or from −8 down
[20] = target: NADPH oxidase 5 (Homo sapiens) (UniProt Q96PH1); test: compounds shifting NOX5 Amplex Red fluorescence – cell-based, HEK293-NOX5, NOX inhibitor project, primary screen (AID 1161); conditions: HEK293-NOX5, ionomycin, 45 min, higher = more signal
Sequence of NADPH oxidase 5 (Homo sapiens) (Q96PH1 whole entry, looked up): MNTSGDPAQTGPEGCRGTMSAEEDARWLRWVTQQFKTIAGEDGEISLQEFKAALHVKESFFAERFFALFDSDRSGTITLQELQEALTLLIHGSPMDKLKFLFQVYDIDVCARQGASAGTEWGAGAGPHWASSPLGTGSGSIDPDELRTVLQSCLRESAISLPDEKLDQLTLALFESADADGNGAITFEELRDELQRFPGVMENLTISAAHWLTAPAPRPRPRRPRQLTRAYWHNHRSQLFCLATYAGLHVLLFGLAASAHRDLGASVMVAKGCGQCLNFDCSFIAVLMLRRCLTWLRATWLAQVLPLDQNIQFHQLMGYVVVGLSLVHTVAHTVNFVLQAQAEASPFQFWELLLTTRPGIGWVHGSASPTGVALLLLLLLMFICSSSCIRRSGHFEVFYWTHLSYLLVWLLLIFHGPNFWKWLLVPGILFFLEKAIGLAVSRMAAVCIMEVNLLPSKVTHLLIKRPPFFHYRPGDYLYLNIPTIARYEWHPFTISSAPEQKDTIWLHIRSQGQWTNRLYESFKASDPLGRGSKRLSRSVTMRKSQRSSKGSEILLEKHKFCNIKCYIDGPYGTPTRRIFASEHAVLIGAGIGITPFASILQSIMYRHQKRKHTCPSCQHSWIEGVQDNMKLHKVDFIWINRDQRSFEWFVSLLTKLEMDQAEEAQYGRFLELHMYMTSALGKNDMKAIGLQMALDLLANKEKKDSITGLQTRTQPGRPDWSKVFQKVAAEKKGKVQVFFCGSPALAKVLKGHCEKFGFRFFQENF

Sequence of Torsin-1A (Homo sapiens) (O14656 whole entry, looked up): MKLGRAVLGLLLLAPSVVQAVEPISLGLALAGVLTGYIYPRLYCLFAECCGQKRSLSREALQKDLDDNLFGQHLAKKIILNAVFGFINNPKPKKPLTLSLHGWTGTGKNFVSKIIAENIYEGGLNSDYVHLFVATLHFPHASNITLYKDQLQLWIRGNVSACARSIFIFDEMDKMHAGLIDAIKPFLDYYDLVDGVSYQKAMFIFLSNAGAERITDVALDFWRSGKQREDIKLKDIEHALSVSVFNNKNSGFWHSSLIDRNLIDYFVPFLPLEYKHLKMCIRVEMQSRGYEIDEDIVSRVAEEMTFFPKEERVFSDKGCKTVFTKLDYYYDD
Sequence of NADPH oxidase 4 (Homo sapiens) (Q9NPH5 whole entry, looked up): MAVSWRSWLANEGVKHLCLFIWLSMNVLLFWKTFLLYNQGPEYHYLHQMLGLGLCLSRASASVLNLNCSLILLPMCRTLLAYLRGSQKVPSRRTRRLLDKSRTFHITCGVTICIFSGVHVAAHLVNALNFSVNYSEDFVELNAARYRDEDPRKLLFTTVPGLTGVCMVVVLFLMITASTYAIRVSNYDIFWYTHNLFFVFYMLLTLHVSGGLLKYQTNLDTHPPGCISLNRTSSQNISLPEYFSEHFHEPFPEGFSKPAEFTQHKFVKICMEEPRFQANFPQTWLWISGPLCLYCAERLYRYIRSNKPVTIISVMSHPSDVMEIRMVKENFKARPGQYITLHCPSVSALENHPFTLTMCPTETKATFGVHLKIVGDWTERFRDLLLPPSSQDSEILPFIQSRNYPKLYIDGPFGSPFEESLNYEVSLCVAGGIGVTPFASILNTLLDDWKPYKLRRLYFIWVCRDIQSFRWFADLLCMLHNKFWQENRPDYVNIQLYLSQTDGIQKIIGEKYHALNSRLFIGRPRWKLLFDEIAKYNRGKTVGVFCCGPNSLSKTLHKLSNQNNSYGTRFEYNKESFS
Sequence of Streptavidin (Streptomyces avidinii) (P22629 whole entry, looked up): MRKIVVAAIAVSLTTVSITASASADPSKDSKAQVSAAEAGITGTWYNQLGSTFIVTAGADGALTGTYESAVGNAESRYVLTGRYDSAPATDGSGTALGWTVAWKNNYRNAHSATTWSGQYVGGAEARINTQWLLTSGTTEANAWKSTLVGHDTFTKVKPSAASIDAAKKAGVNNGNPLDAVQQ
Sequence of NADPH oxidase 2 (Homo sapiens) (P04839 whole entry, looked up): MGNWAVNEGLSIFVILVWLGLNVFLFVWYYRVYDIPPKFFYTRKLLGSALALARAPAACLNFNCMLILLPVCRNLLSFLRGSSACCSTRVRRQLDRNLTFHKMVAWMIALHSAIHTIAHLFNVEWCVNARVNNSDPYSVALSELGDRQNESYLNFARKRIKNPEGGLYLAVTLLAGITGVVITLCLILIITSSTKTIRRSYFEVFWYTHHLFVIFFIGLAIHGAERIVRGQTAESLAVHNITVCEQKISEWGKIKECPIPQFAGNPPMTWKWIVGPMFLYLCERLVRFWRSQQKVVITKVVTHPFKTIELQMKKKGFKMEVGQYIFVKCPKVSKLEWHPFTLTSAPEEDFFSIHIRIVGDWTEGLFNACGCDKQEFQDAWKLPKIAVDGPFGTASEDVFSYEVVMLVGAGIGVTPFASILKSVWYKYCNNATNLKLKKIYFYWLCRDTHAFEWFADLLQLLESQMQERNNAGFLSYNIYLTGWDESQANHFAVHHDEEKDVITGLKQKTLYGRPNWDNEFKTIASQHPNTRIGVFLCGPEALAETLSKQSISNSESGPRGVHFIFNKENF

Compound | composite z-score [1] | z-score [2] | z-score [3] | z-score [4] | z-score [5] | composite z-score [6] | composite z-score [7] | composite z-score (Torsin-1A (Homo sapiens) [8]) | composite z-score (Torsin-1A (Homo sapiens) [9]) | composite z-score [10] | z-score [11] | composite z-score [12] | z-score [13] | z-score [14] | z-score [15] | z-score [16] | z-score [17] | z-score [18] | z-score [19] | z-score [20]
O=C1O[C@@H](c2ccccc2)[C@@H](c2ccccc2)N2[C@@H](c3ccc(OCCO)cc3)[C@]3(C(=O)Nc4ccc(C#CC5(O)CCCCCC5)cc43)[C@@H](C(=O)Nc3nc4ccccc4s3)[C@H]12 | 0.41 | -1.6 (inactive) | -0.213 (inactive) | 0.685 (inactive) | -0.0048 (inactive) | 1.44 | 0.0945 | 1.14 | 0.985 | 1.11 | 0.219 (inactive) | -0.0061 | 2.63 (inactive) | 1.76 (inactive) | 0.626 (inactive) | 1.96 (inactive) | 0.693 | 1.2 (inactive) | -1.33 (inactive) | 0.52
CC(C)(C)N1CC=CC23O[C@@H]4/C=C\CCCOC(=O)C4[C@H]2C(=O)N(CCCCCO)[C@@H]3C1=O (stereo not given in full) | -0.552 | -0.0495 (inactive) | 1.27 (inactive) | 0.191 (inactive) | -0.311 (inactive) | -0.573 | -0.258 | -0.185 | -1.33 | -0.58 | -0.81 (inactive) | -0.191 | 0.373 (inactive) | 0.135 (inactive) | -1.09 (inactive) | 0.0116 (inactive) | -0.786 | 1.16 (inactive) | 0.0398 (inactive) | 1.21
C[C@]1(C(=O)O)c2ccccc2C(=O)N(Cc2cc(F)cc(C(F)(F)F)c2)[C@H]1c1ccc(CO)cc1 | -0.0056 | -2.56 (inactive) | -2.17 (inactive) | -0.502 (inactive) | -0.172 (inactive) | 0.0949 | -0.152 | -0.0875 | 0.154 | 0.505 | -0.169 (inactive) | -0.261 | 2.63 (inactive) | -0.0481 (inactive) | -0.992 (inactive) | -0.927 (inactive) | 1.27 | 0.477 (inactive) | -1.43 (inactive) | -2.26
CCCN1C(=O)[C@@]2(c3ccc([N+](=O)[O-])cc3)CC(=O)N(CC34CC5CC(CC(C5)C3)C4)[C@@H]2c2ccc(CO)cc21 | -0.347 | -0.0818 (inactive) | 0.312 (inactive) | 0.272 (inactive) | 1 (inactive) | -0.192 | 0.0588 | -1.21 | 0.019 | 0.102 | -0.803 (inactive) | 0.334 | 0.336 (inactive) | 0.0149 (inactive) | 0.519 (inactive) | -0.312 (inactive) | -0.574 | 0.658 (inactive) | 0.148 (inactive) | 0.631
CC1CC/C=C\[C@H]2OC34C=CCN(C(C)(C)C)C(=O)[C@H]3N(CCCO)C(=O)[C@@H]4C2C(=O)O1 (stereo not given in full) | -0.0437 | -0.032 (inactive) | 1.08 (inactive) | 0.203 (inactive) | -0.539 (inactive) | -0.561 | -0.128 | 0.62 | 2.01 | -0.757 | 0.0581 (inactive) | -0.0954 | -0.022 (inactive) | 0.571 (inactive) | -0.857 (inactive) | 0.235 (inactive) | 0.337 | 0.78 (inactive) | -2.14 (inactive) | 1.25
CCCNC(=O)[C@@]1(c2ccc([N+](=O)[O-])cc2)CC(=O)N(C(C)C)[C@@H]1c1ccc(CO)cc1 | -0.47 | -1.22 (inactive) | 0.313 (inactive) | 0.558 (inactive) | 0.282 (inactive) | -1.07 | -0.153 | -2.12 | -0.42 | -0.738 | -0.169 (inactive) | -0.207 | 1.4 (inactive) | -0.366 (inactive) | 1.18 (inactive) | 0.205 (inactive) | 0.0662 | -0.144 (inactive) | 0.069 (inactive) | -1.85
NC(=O)N1C(=O)C2C(C1=O)C1C=C(CCCO)C2C(C2CC2)N1Cc1sc2ccccc2c1Cl (stereo not given) | 0.588 | -0.205 (inactive) | 0.0825 (inactive) | 0.261 (inactive) | -0.654 (inactive) | 0.526 | -0.0371 | 0.842 | 0.82 | 0.726 | 0.4 (inactive) | 0.105 | 13.4 (active) | 2.12 (inactive) | 0.394 (inactive) | 1.07 (inactive) | 0.125 | 2.74 (inactive) | 0.923 (inactive) | -0.549
COc1ccc([Si](C)(C)[C@@H]2[C@@H](CC(=O)N(CCO)Cc3ccccc3)O[C@]3(C(=O)N(Cc4ccc(N5C(=O)c6cccc7cccc5c67)cc4)c4ccccc43)[C@H]2C)cc1 | 0.0547 | -4.28 (inactive) | -0.298 (inactive) | 0.12 (inactive) | -0.204 (inactive) | 0.22 | -0.0112 | 0.37 | 0.0705 | 1.8 | -0.414 (inactive) | 0.004 | 7.3 (inactive) | 2.33 (inactive) | 0.296 (inactive) | 1.14 (inactive) | 0.487 | 1.28 (inactive) | -0.496 (inactive) | 2.72

Reference: PubChem BioAssay
